Activity calls are given as the source filed them.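 Rule for the calls: active = cell event count below 40, meaning activity score above 60 where score is 100 minus count; inactive = the rest.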

This assay is described as follows: cytotoxicity in LNCaP prostate cells – cell-based, cell event count, single point, cytotoxicity control for prostate differentiation activator project, confirmation (AID 1076).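 Note: counts scatter-gated live cells after medium removal discards detached dead cells.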 The following applies: LNCaP cell loss, flow cytometry event count, 4 d, stronger effect = lower value. Background: In flow cytometry, cells or beads pass a laser one at a time.

`CCC(C)NC(=O)c1cn(C)c(=O)c2cc(OC)c(OC)cc12` (stereo not given): the cell event count is 386 (inactive) (at 100 µM) and 302 (event count, at 10 µM).
Take `COc1ccc(N2CCN(CCCNC(=O)C3CCCN(S(=O)(=O)c4cnc[nH]4)C3)CC2)cc1` (stereo not given): the cell event count reads like this: (at 100 µM) 31 (inactive); (event count, at 10 µM) 92.5.
The corresponding values for `Cc1cc(=O)oc(C)c1C(=O)NCCCN1CCN(c2ccc(F)cc2)CC1` are 236 (inactive) and 100.
On to `CCc1ccc(-c2nc(CN3CCC(C(=O)NCCN(CC)c4ccccc4)CC3)c(C)o2)cc1`, for which the cell event count is 6 (inactive) (at 100 µM) and 150 (event count, at 10 µM).
The corresponding values for `COc1ccc(-c2cc(C(F)(F)F)nc(N3CCN(C)CC3)n2)cc1` are 4 (inactive) and 102.
The matching figures for `Cc1ccc(-c2noc(CCC(=O)NCCCN3CCN(c4ccc(F)cc4)CC3)n2)cc1`: 14 (inactive) and 98.
The corresponding values for `Nc1ccc(-c2nc3c(Cl)c(N)ccc3[nH]2)cc1` are 183 (inactive) and 206.
Turning to `COc1ccc(NC(=O)NCCCN2CCN(c3cc(C)ccc3C)CC2)cc1`, the cell event count (at 100 µM) is 1 (inactive) and the cell event count (event count, at 10 µM) is 102.
`O=C(c1ccc2c(c1)OCCO2)N1CCCCC1`: the cell event count (at 100 µM) is 65 (inactive) and the cell event count (event count, at 10 µM) stood at 81.5.
On to `CCN1CCCC1CNC(=O)c1cc2c(-c3ccc(Cl)cc3)nn(C)c2s1` (stereo not given), for which the cell event count runs as follows: (at 100 µM) 14 (inactive); (event count, at 10 µM) 88.5.
For `Cc1ccccc1-c1nc(CN2CCC(C(=O)NCCCN3CCCC3)CC2)c(C)o1`, the cell event count (at 100 µM) was 20 (inactive) and the cell event count (event count, at 10 µM) was determined as 65.
The corresponding values for `CC1=C(n2nnc3ccccc32)C(c2ccccc2)C(C#N)=C(N)O1` (stereo not given) are 96 (inactive) and 97.5.
On to `CCN(CCNC(=O)C1CCN(Cc2nc(-c3ccc(Cl)cc3)oc2C)CC1)c1ccccc1`, for which the cell event count (at 100 µM) was 24 (inactive) and the cell event count (event count, at 10 µM) came out at 391.
As to `COc1ccccc1NC(=O)c1nc[nH]c1C(=O)Nc1ccccc1OC`, the cell event count (at 100 µM) is 103 (inactive) and the cell event count (event count, at 10 µM) is 257.
Consider `CC(C)N1CCC2(CC1)N=C(c1ccc3c(c1)OCO3)CC(c1cc(Cl)ccc1O)N2` (stereo not given), for which the cell event count runs as follows: (at 100 µM) 46 (inactive); (event count, at 10 µM) 43.5.
The corresponding values for `O=C(Cc1ccc(-n2cccc2)cc1)NCc1cccs1` are 160 (inactive) and 133.
The matching figures for `Nc1ccccc1NC(=O)c1ccccc1N`: 236 (inactive) and 313.
The corresponding values for `Cc1nnc(NCc2n[nH]c(=O)c3ccccc23)c2ccccc12` are 47 (inactive) and 219.
Take `O=C(CN1CCN(Cc2ccc3c(c2)OCO3)CC1)N1CCc2[nH]c3ccc(F)cc3c2C1`: the cell event count reads like this: (at 100 µM) 24 (inactive); (event count, at 10 µM) 234.
On to `COc1cc(C2C3=C(Nc4ncnn42)c2ccccc2CC3)cc(OC)c1OC` (stereo not given), for which the cell event count (at 100 µM) is 295 (inactive) and the cell event count (event count, at 10 µM) was 428.
The corresponding values for `Cc1ccc(NC(=O)CCNS(=O)(=O)c2ccc3c(c2)oc(=O)n3C)c(C)c1` are 350 (inactive) and 129.
Regarding `CCc1ccc(-c2nc(CN3CCC(C(=O)NCCc4ccc(OC)c(OC)c4)CC3)c(C)o2)cc1`, the cell event count (at 100 µM) was 17 (inactive) and the cell event count (event count, at 10 µM) turned out to be 204.
With `COc1ccc(-c2ccc(-c3nnn(CC(C)=O)n3)cc2)cc1`, the cell event count was 145 (inactive) (at 100 µM) and 116 (event count, at 10 µM).
The corresponding values for `Cc1cc(NC(=O)CSc2nnc(Cn3c(=O)sc4ccccc43)n2-c2ccccc2C)no1` are 200 (inactive) and 121.
The matching figures for `Cc1cc(=O)oc(C)c1C(=O)NCCCN1CCN(c2ccccc2F)CC1`: 232 (inactive) and 308.
The corresponding values for `Cc1ccc(-c2noc(CCC(=O)NCCCN3CCN(c4cccc(Cl)c4)CC3)n2)cc1` are 22 (inactive) and 123.
Take `CCn1c(=O)cc(SCC(=O)N2CCN(C3CCCCC3)CC2)c2ccccc21`: the cell event count was 6 (inactive) (at 100 µM) and 402 (event count, at 10 µM).
The corresponding values for `CCn1c(=O)cc(OCC(=O)NCCCN2CCN(c3cccc(Cl)c3)CC2)c2ccccc21` are 20 (inactive) and 307.
The matching figures for `CCOC(=O)N1CCN(S(=O)(=O)c2ccc(C(=O)Nc3nc4ccccc4s3)cc2)CC1`: 145 (inactive) and 172.
The corresponding values for `Cc1noc(C)c1S(=O)(=O)N1CCC(C(=O)NCCN2CCC(C)CC2)CC1` are 300 (inactive) and 188.
Take `CCOC(=O)N1CCC(NC(=O)c2cc3c(-c4ccc(OC)c(OC)c4)nn(C)c3s2)CC1`: the cell event count reads like this: (at 100 µM) 151 (inactive); (event count, at 10 µM) 398.
As for `O=C(Cc1coc(-c2ccc(F)cc2)n1)N1CCOCC1`, the cell event count is, setting by setting: (at 100 µM) 217 (inactive); (event count, at 10 µM) 71.5.
The matching figures for `O=C(C1CCN(S(=O)(=O)c2cccc3nsnc23)CC1)N1CC=C(c2ccccc2)CC1`: 27 (inactive) and 258.
As for `Cc1ccc(CNc2nc3ccccc3n3nnnc23)cc1`, the cell event count was 245 (inactive) (at 100 µM) and 196 (event count, at 10 µM).
The corresponding values for `CCOC(=O)C1=C(C)Nc2nc(SC)nn2C1c1ccc(C(=O)OC)cc1` (stereo not given) are 326 (inactive) and 178.
`COc1cccc(-c2cc(C(=O)N3CCN(C(c4ccccc4)c4ccccc4)CC3)no2)c1`: the cell event count is 440 (inactive) (at 100 µM) and 402 (event count, at 10 µM).
The corresponding values for `CC(=O)Nc1cc(C(=O)N2CCOCC2)ccc1S(=O)(=O)c1ccc(C)cc1` are 272 (inactive) and 300.
As for `O=C(NCCc1c[nH]c2ccccc12)C(F)(F)C(F)F`, the cell event count (at 100 µM) is 111 (inactive) and the cell event count (event count, at 10 µM) came out at 118.
The matching figures for `Cc1ccc(C(=O)/C=C/Nc2cccc(O)c2)cc1`: 17 (inactive) and 74.
For the compound `CCOC(=O)N1CCN(C(=O)Cc2ccc(-n3c(=O)[nH]c4ccccc4c3=O)cc2)CC1`, the cell event count (at 100 µM) was 302 (inactive) and the cell event count (event count, at 10 µM) is 265.

The record behind these values is PubChem BioAssay AID1076 (NMMLSC, 2008).
